Data as given in PubChem BioAssay AID493206 (National Center for Advancing Translational Sciences (NCATS), 2011).
“And” between values parts separate entries of the source, which are not always exact repeats. Equal entries are not always repeated. Records with an inconclusive call do not appear. The source made the active and inactive calls. Calls follow the shape of the dose curve; as a rule, active = well fitted inhibition curve with a large enough effect; inconclusive = small, poorly fitted or top-dose-only effect; inactive = flat fitted curve, though single readings scatter.

Molecular target: Dual specificity tyrosine-phosphorylation-regulated kinase 1A (Homo sapiens) (UniProt Q13627)
Experiment: Assay for Inhibitors of Dual-Specificity Tyrosine-(Y)-Phosphorylation Regulated Kinase 1A (Kinase-Glo assay): round 2 SAR
Details: recombinant DYRK1A, Kinase-Glo ATP depletion luminescence; series mostly up to 76.9 µM
Source text: NIH Molecular Libraries Probe Production Centers Network [MLPCN] NIH Chemical Genomics Center [NCGC] MLPCN Grant: 1R03MH084827-01 PI Name: Tom Misteli NCGC Assay Overview: The CMGC group of protein kinases which includes CDK-like kinases (Clk) and Dyks are essential kinases found in all eukaryotes. Clks have been implicated to play a role in the regulation of alternative splicing; while Dyrks, in particular over expression of Dyrk1A, has been linked to diseases as Down syndrome (DS; OMIM 190685) and Alzheimer disease (AD; OMIM 104300). Among the members of the CMGC group, the Clks and the Dyrks are very closely related therefore to determine validity and selectivity of an active compound observed in the CLK4 qHTS screen (AID:1770), a bioluminescent counter-screen against Dyrk1A was developed. In addition, potent and selective compounds against Dyrk1A were identified to further assess the role of this enzyme in DS and AD. Dyrk1A (Invitrogen, cat # PV3785) was assayed using ATP and DYRKtide (AnaSpec, cat# 62698) as substrates. Promega Kinase-Glo (cat# V6712) technology was used to detect the residual ATP following kinetic reaction. The Kinase-Glo Plus contains Ultra-Glo [5] luciferase and D-luciferin which generates a bioluminescence signal from the remaining ATP. No enzyme and harmine (Sigma, cat # 286044-1G), a compound shown to inhibit Dyrks were used as a positive control; while DMSO treatment was used as a negative control.
NCGC Assay Protocol Summary: Two uL/well of substrate solution (8uM Dyrktide, 2uM ATP, 25mM Tris-HCl pH 7.5, 10mM MgCl2 , 0.5mM EGTA, 5mM cystein, 0.01% Triton X-100 final concentration) was dispensed into 1536-well assay plates (Greiner, solid white, medium-binding plates) with Aurora Discovery BioRAPTR Flying Reagent Dispenser (FRD, Beckton-Dickenson). Compound solution (23 nL) was transferred to the assay plate using Kalypsys pin tool equipped with a 1536-pin tool. One uL/well enzyme solution (5nM Dyrk1A, 25mM Tris-HCl pH7.5, 10mM MgCl2, 0.5mM EGTA, 5mM cystein, 0.01% Triton X-100 final concentration) was then added using FRD yielding a total kinase reaction volume of 3uL/well. After 2 hours of room temperature incubation, 3uL Kinase-Glo detection reagent was added for a final assay volume of 6uL/well. The plates were spun for 30 seconds (1000 rpm) and incubated at ambient temperature for 2 minutes followed by a luminescence read using Perkin Elmer ViewLux plate reader at 3 seconds exposure time and 2x binning.

Q: Which Potency does the source give for COc1cccc(-c2ccc3ncnc(NCc4cccc(C)c4)c3c2)c1 here?
A: 8.23 µM (active)

Q: How did the Potency turn out when Cc1cccc(CNc2ncnc3ccc(-c4ccc5c(c4)OCO5)cc23)c1 was run?
A: 1.04 µM (active)

Q: With Clc1ccccc1-c1ccc2ncnc(NCc3ccc4c(c3)OCO4)c2c1 as the compound, how does the Potency read?
A: inactive

Q: With CN(Cc1ccco1)c1ncnc2ccc(-c3ccoc3)cc12 as the compound, how does the Potency read?
A: 0.207 µM (active)

Q: CCCNc1ncnc2ccc(-c3ccc4c(c3)OCO4)cc12 was tested. Which Potency did it give?
A: 0.184 µM (active)

Q: With CCNC(=O)c1ccc(-c2ccc3ncnc(NCc4ccc(C)o4)c3c2)o1 as the compound, how does the Potency read?
A: 9.23 µM (active)

Q: Cc1ccc(CNc2ncnc3ccc(-c4ccc([C@@H](C)O)o4)cc23)o1 was tested. Which Potency did it give?
A: 26 µM (active) and 16.4 µM (active) and 23.2 µM (active)

Q: With CC(O)c1ccc(-c2ccc3ncnc(N4CCOCC4)c3c2)o1 (stereo not given) as the compound, how does the Potency read?
A: 23.2 µM (active)

Q: c1cncc(CNc2ncnc3ccc(-c4ccc5c(c4)OCCO5)cc23)c1 was tested. Which Potency did it give?
A: 1.16 µM (active)

Q: Which Potency does the source give for Cc1cccc(CNc2ncnc3ccc(-c4ccc5c(c4)OCCO5)cc23)c1 here?
A: 3.68 µM (active)

Q: CCNC(=O)c1ccc(-c2ccc3ncnc(NCCc4cnc[nH]4)c3c2)o1 was tested. Which Potency did it give?
A: 11.6 µM (active)

Q: How did the Potency turn out when Cc1csc(CNc2ncnc3ccc(-c4ccc5c(c4)OCO5)cc23)n1 was run?
A: 0.207 µM (active)

Q: For Cc1csc(CNc2ncnc3cc(-c4ccc5c(c4)OCO5)ccc23)n1, which Potency is on record?
A: 29.2 µM (active)

Q: Which Potency does the source give for Clc1cccc(-c2ccc3ncnc(NCc4cccs4)c3c2)c1 here?
A: 13 µM (active)

Q: Which Potency does the source give for c1csc(CNc2ncnc3ccc(-c4ccc5c(c4)OCO5)cc23)c1 here?
A: 0.184 µM (active)

Q: How did the Potency turn out when C[C@@H](O)c1ccc(-c2ccc3ncnc(NCc4cccs4)c3c2)o1 was run?
A: 23.2 µM (active)

Q: Which Potency does the source give for O=C(O)c1ccc(-c2ccc3ncnc(N4CCOCC4)c3c2)o1 here?
A: 26 µM (active)

Q: How did the Potency turn out when c1nc(N2CCNCC2)c2cc(-c3ccc4c(c3)OCO4)ccc2n1 was run?
A: 5.19 µM (active)

Q: For O=C(O)c1ccc(-c2ccc3ncnc(NCC4CCCO4)c3c2)o1 (stereo not given), which Potency is on record?
A: 23.2 µM (active)

Q: With COc1cccc(Nc2ncc3ncc(=O)n(C)c3n2)c1 as the compound, how does the Potency read?
A: 11.6 µM (active)

Q: With Fc1cccc(CNc2ncnc3ccc(-c4ccccc4Cl)cc23)c1 as the compound, how does the Potency read?
A: 16.4 µM (active)

Q: For c1coc(CNc2ncnc3ccc(-c4ccc5c(c4)OCO5)cc23)c1, which Potency is on record?
A: 0.207 µM (active)

Q: For CS(=O)(=O)CCNCc1ccc(-c2ccc3ncnc(Nc4ccc(OCc5cccc(F)c5)c(Cl)c4)c3c2)o1, which Potency is on record?
A: inactive

Q: How did the Potency turn out when Clc1ccccc1-c1ccc2ncnc(NCc3cccs3)c2c1 was run?
A: 6.54 µM (active)

Q: Which Potency does the source give for Cn1ccc2cc(-c3ccc4ncnc(NCc5cccc(F)c5)c4c3)ccc21 here?
A: inactive

Q: Which Potency does the source give for Cc1csc(CNc2ncnc3ccc(-c4ccoc4)cc23)c1 here?
A: 3.68 µM (active)

Q: How did the Potency turn out when Cc1ccc(CN(C)c2ncnc3ccc(-c4ccc(C(=O)O)o4)cc23)o1 was run?
A: 16.4 µM (active)

Q: CN(CC(=O)O)c1ncnc2ccc(-c3ccc4c(c3)OCO4)cc12 was tested. Which Potency did it give?
A: 8.23 µM (active)

Q: Fc1cccc(CNc2ncnc3ccc(-c4cccnc4)cc23)c1 was tested. Which Potency did it give?
A: 26 µM (active)

Q: Which Potency does the source give for Cc1cccc(-c2ccc3ncnc(NCc4cccs4)c3c2)c1 here?
A: 18.4 µM (active)

Q: Which Potency does the source give for CC(=O)c1ccc(-c2ccc3ncnc(NCc4ccc(C)o4)c3c2)o1 here?
A: 5.82 µM (active)

Q: Which Potency does the source give for Cc1cccc(CNc2ncnc3ccc(-c4ccoc4)cc23)c1 here?
A: 3.68 µM (active)

Q: Which Potency does the source give for CN1CCN(c2ncc3nc(-c4cn(C)c5ccccc45)c(=O)n(Cc4cccs4)c3n2)CC1 here?
A: inactive

Q: With Cc1ccsc1CN(C)c1ncnc2ccc(-c3ccc([C@@H](C)O)o3)cc12 as the compound, how does the Potency read?
A: 3.68 µM (active) and 1.46 µM (active) and 1.04 µM (active)

Q: Cc1csc(CNc2ncnc3ccc(-c4cccnc4)cc23)c1 was tested. Which Potency did it give?
A: 23.2 µM (active)

Q: How did the Potency turn out when Cc1csc(CNc2ncnc3ccc(-c4ccc5c(c4)OCO5)cc23)c1 was run?
A: 0.463 µM (active)

Q: How did the Potency turn out when c1nc(NCC2CCCCC2)c2cc(-c3ccc4c(c3)OCO4)ccc2n1 was run?
A: 0.26 µM (active)

Q: With CC(Nc1ncnc2ccc(-c3ccc4c(c3)OCO4)cc12)c1ccco1 (stereo not given) as the compound, how does the Potency read?
A: 0.582 µM (active)

Q: O=C(O)c1ccc(-c2ccc3ncnc(NCc4nccs4)c3c2)o1 was tested. Which Potency did it give?
A: 18.4 µM (active)

Q: How did the Potency turn out when c1csc(CNc2ncnc3ccc(-c4ccc5c(c4)OCO5)cc23)n1 was run?
A: 0.184 µM (active)
